Reference: PubChem BioAssay (Tox21)
Results filed as inconclusive are left out. The source made the active and inactive calls. Unless noted, calls follow the shape of the dose curve; as a rule, active = well fitted curve in the direction sought with a large enough effect in the repeat runs; inconclusive = weak or mixed curves; inactive = no such curve, though single readings can be large; an effect the other way counts as inactive or inconclusive.

Key:
[1] = target: Luciferin 4-monooxygenase (Photinus pyralis) (UniProt P08659); assay: qHTS assay to identify small molecule inhibitors of firefly luciferase (AID 1224835); also: nearly all actives have a fitted effect of over 25% in size; also: potency is read from the fitted curve at half-maximal effect
Sequence of Luciferin 4-monooxygenase (Photinus pyralis) (P08659 whole entry, looked up): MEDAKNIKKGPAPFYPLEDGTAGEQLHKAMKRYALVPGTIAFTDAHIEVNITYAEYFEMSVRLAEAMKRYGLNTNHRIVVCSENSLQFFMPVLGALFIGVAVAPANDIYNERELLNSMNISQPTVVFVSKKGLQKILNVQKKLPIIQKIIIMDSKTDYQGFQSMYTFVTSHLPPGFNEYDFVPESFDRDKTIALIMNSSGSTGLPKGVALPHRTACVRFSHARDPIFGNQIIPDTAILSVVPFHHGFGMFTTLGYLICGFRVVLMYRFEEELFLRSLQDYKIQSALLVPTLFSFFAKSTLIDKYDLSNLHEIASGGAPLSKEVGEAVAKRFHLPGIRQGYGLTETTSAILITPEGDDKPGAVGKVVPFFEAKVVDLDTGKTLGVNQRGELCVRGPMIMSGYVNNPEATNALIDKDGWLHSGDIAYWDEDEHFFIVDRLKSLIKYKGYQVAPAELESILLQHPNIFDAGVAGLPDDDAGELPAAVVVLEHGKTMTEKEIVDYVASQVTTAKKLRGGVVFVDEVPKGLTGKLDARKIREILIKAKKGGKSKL
Procedure, shortened: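 Biochemical qHTS: compounds run as interplate titrations against purified firefly enzyme, with D-luciferin and ATP each at its KM concentration. Light output recorded by CCD imaging.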

[2] = qHTS assay to identify small molecule agonists of the constitutive androstane receptor (CAR) signaling pathway - cell viability counter screen (AID 1224836); also: nearly all actives have a fitted effect of over 45% in size; also: potency is read from the fitted curve at half-maximal effect
Procedure, shortened: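 Fluorescence from CellTiter-Fluor indicates live cells after 23 h exposure. The human hepatoma line expresses hCAR and a CYP2B6-2.2kb reporter. Incubation medium contains 0.75 uM PK11195 (final).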

[3] = qHTS assay to identify small molecule antagonists of the constitutive androstane receptor (CAR) signaling pathway - cell viability counter screen (AID 1224837); also: nearly all actives have a fitted effect of over 45% in size; also: potency is read from the fitted curve at half-maximal effect
Procedure, shortened: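 Fluorescence from CellTiter-Fluor served as the viability signal. Human hepatoma HepG2 cells stably bearing hCAR and CYP2B6-2.2kb received compound plus CITCO (50 nM final) for 23 hr.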

[4] = target: Nuclear receptor subfamily 1 group I member 3 (Homo sapiens) (UniProt Q14994); assay: qHTS assay to identify small molecule antagonists of the constitutive androstane receptor (CAR) signaling pathway (AID 1224838);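 also: HepG2 cells stably expressing hCAR with CYP2B6 luciferase reporter stimulated by CITCO; nearly all actives have a fitted effect of over 40% in size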; also: potency is read from the fitted curve at half-maximal effect
Sequence of Nuclear receptor subfamily 1 group I member 3 (Homo sapiens) (Q14994 whole entry, looked up): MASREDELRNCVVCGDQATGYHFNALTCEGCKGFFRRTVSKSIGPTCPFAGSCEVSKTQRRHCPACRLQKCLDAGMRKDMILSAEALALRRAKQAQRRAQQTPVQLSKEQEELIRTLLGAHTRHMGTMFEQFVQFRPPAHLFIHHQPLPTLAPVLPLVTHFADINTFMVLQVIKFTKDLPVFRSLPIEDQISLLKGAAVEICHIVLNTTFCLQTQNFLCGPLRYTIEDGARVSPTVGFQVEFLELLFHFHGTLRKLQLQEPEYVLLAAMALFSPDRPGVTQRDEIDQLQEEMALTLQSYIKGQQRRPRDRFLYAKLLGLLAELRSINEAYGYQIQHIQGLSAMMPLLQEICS
Procedure, shortened: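 Quantitative HTS in double-stable HepG2-CYP2B6-hCAR cells. After 4 h plating, cells get compound (15 concentrations) and CITCO at 50 nM final, incubate 24 h at 37 C, then ONE-Glo luminescence is read.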

[5] = qHTS assay to identify small molecule antagonists of the estrogen related receptor signaling pathway with the pleiotropic PPARgamma coactivator (PGC) from Tox21 10K library - cell viability counter screen (AID 1224840; active = well fitted cell-killing curve with a large enough effect in the repeat runs, not every such curve was filed as active; also: nearly all actives have a fitted effect of over 40% in size; also: potency is read from the fitted curve at half-maximal effect)
Procedure, shortened: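 Compounds in DMSO, alongside positive and negative controls, were pinned onto PGC/ERR cells (2,000 per well). Exposure lasted 17.5 hours at 37 C, followed by a 30-minute CellTiter-Fluor incubation and fluorescence reading.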

[6] = qHTS assay to identify small molecule antagonists of the estrogen related receptor signaling pathway with the pleiotropic PPARgamma coactivator (PGC) from Tox21 10K library (AID 1224841; call rule not given here; also: actives are mostly falling curves and most rising ones were filed inactive; nearly all actives have a fitted effect of over 50% in size; also: potency is read from the fitted curve at half-maximal effect)
Procedure, shortened: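 Compound exposure ran 18 hours at 37 C in PGC/ERR cells (2,000/well) that had first rested 6 hours in a 37 C/5% CO2 incubator. Luciferase activity was then detected with One-Glo after a 30-minute room-temperature step.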

[7] = qHTS assay to identify small molecule agonists of the estrogen related receptor signaling pathway with the pleiotropic PPARgamma coactivator (PGC) from Tox21 10K library (AID 1224842); also: nearly all actives have a fitted effect of over 15% in size
Procedure, shortened: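 PGC/ERR reporter cell line, 2,000 cells per well, incubated 6 h at 37 C before 23 nL compound in DMSO was added. After 18 h at 37 C, One-Glo luminescence read following 30 min at room temperature.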

[8] = target: Thyrotropin receptor (Homo sapiens) (UniProt P16473); assay: qHTS assay to identify small molecule agonists of the thyroid stimulating hormone receptor (TSHR) signaling pathway (AID 1224843; calls by dose curve; also: nearly all actives have a fitted effect of over 45% in size; also: potency is read from the fitted curve at half-maximal effect)
Sequence of Thyrotropin receptor (Homo sapiens) (P16473 whole entry, looked up): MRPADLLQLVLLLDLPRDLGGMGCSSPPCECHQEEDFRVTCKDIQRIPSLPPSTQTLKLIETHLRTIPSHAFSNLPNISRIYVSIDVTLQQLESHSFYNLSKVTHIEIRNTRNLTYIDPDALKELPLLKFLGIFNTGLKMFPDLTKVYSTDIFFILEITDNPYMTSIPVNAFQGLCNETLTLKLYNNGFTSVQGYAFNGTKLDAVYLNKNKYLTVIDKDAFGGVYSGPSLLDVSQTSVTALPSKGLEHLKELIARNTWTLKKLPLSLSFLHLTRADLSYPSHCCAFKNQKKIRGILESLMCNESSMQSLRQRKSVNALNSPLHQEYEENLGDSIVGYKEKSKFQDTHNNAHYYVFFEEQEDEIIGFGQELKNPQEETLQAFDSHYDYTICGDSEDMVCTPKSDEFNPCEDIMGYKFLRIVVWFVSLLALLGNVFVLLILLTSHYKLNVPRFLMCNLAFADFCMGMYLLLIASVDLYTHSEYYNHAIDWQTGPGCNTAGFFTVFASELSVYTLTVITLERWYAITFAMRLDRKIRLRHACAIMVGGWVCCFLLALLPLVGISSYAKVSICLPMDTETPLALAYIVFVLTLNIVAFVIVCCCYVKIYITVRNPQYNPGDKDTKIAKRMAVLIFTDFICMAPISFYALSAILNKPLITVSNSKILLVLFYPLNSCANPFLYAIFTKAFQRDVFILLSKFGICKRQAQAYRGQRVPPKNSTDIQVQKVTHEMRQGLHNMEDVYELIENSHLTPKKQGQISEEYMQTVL
Procedure, shortened: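 TSHR-HEK293 cells in agonist mode, 30 min room-temperature step, then cAMP measured by competitive HTRF (cAMP-d2 with anti-cAMP cryptate) after 1 h at room temperature. Tested at 15 concentrations in triplicate.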

[9] = qHTS assay to identify small molecule agonists of the retinoic acid receptor (RAR) signaling pathway (AID 1159553); also: potency is read from the fitted curve at half-maximal effect
Procedure, shortened: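 Cell line C3RL4, RARE luciferase reporter. Treatment: compounds in DMSO, 6 hr, 37 C, 5% CO2, after overnight plating. Detection: luminescence, 30 min RT after reagent.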

[10] = qHTS assay to identify small molecule antagonists of the retinoic acid receptor (RAR) signaling pathway (AID 1159552; also: nearly all actives have a fitted effect of over 50% in size; also: potency is read from the fitted curve at half-maximal effect)
Procedure, shortened: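 Overnight-plated C3RL4 reporter cells get compound, then retinol to 1 uM final; plates sit 6 hr at 37 C, 5% CO2. A luciferase reagent is added and light output recorded after 30 min at room temperature.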

[11] = qHTS assay to identify small molecule antagonists of the estrogen related receptor (ERR) signaling pathway from Tox21 library - cell viability counter screen (AID 1224834); also: nearly all actives have a fitted effect of over 30% in size; also: potency is read from the fitted curve at half-maximal effect
Procedure, shortened: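 Viability readout (CellTiter-Fluor fluorescence, 30 min at 37 C) multiplexed with the ERR assay; cells treated 17.5 h at 37 C with compounds delivered in DMSO.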

[12] = qHTS assay to identify small molecule antagonists of the estrogen related receptor (ERR) signaling pathway - cell viability counter screen (AID 1224818);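 also: series mostly up to about 46 µM; viability measured after 17.5 h of compound exposure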
Procedure, shortened: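 Here, ERR cells are plated at 2,000 cells per well, allowed 6 h to attach, and treated with compounds in DMSO for 17.5 h at 37 C. CellTiter-Fluor is then added and fluorescence read after 30 min.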

[13] = qHTS assay to identify small molecule agonists of the estrogen related receptor (ERR) signaling pathway (AID 1224820)
Procedure, shortened: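 ERR reporter cell line (from NTP), 2,000 cells/well, incubated 6 h before compound addition, then 18 h at 37 C. Luminescence measured 30 min after One-Glo reagent at room temperature.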

[14] = test system: estrogen-related receptor alpha (ERRalpha) with PGC-1alpha coactivator, human; assay: qHTS assay to identify small molecule antagonists of the estrogen related receptor signaling pathway with the pleiotropic PPARgamma coactivator (PGC) (AID 1224821; calls by dose curve;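 also: series mostly up to about 46 µM; lower luminescence signal means antagonism of PGC/ERR signalling; nearly all actives have a fitted effect of over 50% in size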)
Procedure, shortened: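 PGC/ERR reporter cell line, plated 6 h before compound addition, then exposed 18 h at 37 °C. Luciferase activity read by luminescence 30 min after One-Glo addition; decrease indicates antagonism.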

[15] = qHTS assay to identify small molecule antagonists of the estrogen related receptor signaling pathway with the pleiotropic PPARgamma coactivator (PGC) cell viability counter screen (AID 1224822;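 also: series mostly up to about 46 µM; viability read after 17.5 h compound exposure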)
Procedure, shortened: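 qHTS format, DMSO compound stocks pin-transferred onto PGC/ERR cells 6 h after plating; 17.5 h exposure at 37 C, then CellTiter-Fluor fluorescence.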

[16] = qHTS assay to identify small molecule agonists of the estrogen related receptor signaling pathway with the pleiotropic PPARgamma coactivator (PGC) (AID 1224823)
Procedure, shortened: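 PGC/ERR reporter cells seeded 6 h, then exposed to compounds (23 nL in DMSO) for 18 h at 37 C. One-Glo luciferase luminescence read after 30 min at room temperature.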

[17] = target: Nuclear receptor subfamily 1 group I member 3 (Homo sapiens) (UniProt Q14994); assay: qHTS assay to identify small molecule agonists of the constitutive androstane receptor (CAR) signaling pathway (AID 1224839); also: nearly all actives have a fitted effect of over 15% in size; also: potency is read from the fitted curve at half-maximal effect
Procedure, shortened: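 Stable hCAR/CYP2B6-2.2kb HepG2 line in DMEM with 10% FBS; compounds (15 concentrations) and 0.75 uM PK11195 final, 24 h at 37 C/5% CO2, then ONE-Glo luminescence after 30 min.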

[18] = qHTS assay to identify small molecule antagonists of the retinoid acid receptor (RAR) signaling pathway - cell viability counter screen (AID 1159551); also: nearly all actives have a fitted effect of over 35% in size
Procedure, shortened: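 Following overnight attachment, C3RL4 reporter cells received DMSO-dissolved compounds and then retinol (1 uM final). Six hours later at 37 C, ATP content was measured by CellTiter-Glo luminescence.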

[19] = qHTS assay to identify small molecule antagonists of the estrogen related receptor (ERR) signaling pathway (AID 1224819;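 also: luminescence from an ERR-driven luciferase reporter measured with One-Glo reagent; series mostly up to about 46 µM; nearly all actives have a fitted effect of over 50% in size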)
Procedure, shortened: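 LOPAC library screened for antagonism as reduced One-Glo luminescence in ERR reporter cells (2,000/well). Compounds were added after 6 h pre-incubation and left 18 h at 37C; reading followed a 30 min room-temperature reagent step.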

Measured: Potency

CCCCOCN(C(=O)CCl)c1c(CC)cccc1CC
inactive: [1] | [2] | [3] | [4] | [5] | [7] | [8]
active: [6] 12.2 µM

Oc1c(Cl)c(Cl)cc(Cl)c1Cl
active: [6] 53 µM
inactive: [9] | [3] | [4] | [7] | [8]

CC1(c2ccc(Oc3ccccc3)cc2)OC(=O)N(Nc2ccccc2)C1=O (configuration not stated)
inactive: [1] | [4] | [7]
active: [10] 27.5 µM | [11] 27.5 µM | [6] 4.89 µM

Nc1ccc(Sc2ccc(N)cc2)cc1
active: [17] 34.4 µM
not listed: [1] | [6] | [9] | [11] | [18] | [19]
inactive: all other assays above

N#Cc1c(-c2ccc(Cl)cc2)[nH]c(C(F)(F)F)c1Br
active: [3] 1.22 µM | [4] 0.969 µM | [5] 1.54 µM | [6] 0.486 µM
inactive: [17] | [7] | [8]

C=CC(=O)OCC(COC(=O)C=C)(COC(=O)C=C)COC(=O)C=C
active: [10] 13.7 µM | [9] 1.93 µM | [11] 9.69 µM | [3] 8.63 µM | [4] 8.63 µM | [5] 5.45 µM | [6] 13.7 µM | [8] 8.63 µM
inactive: [1] | [17] | [7]

Oc1c(Br)c(Br)c(Br)c(Br)c1Br
inactive: [9] | [4] | [17]

S=C=Nc1cccc2ccccc12
active: [11] 67.9 µM
inactive: [10] | [1] | [5] | [7]

Nc1ccc(Cc2ccc(N)c(Cl)c2)cc1Cl
active: [17] 16.7 µM | [6] 13.2 µM
inactive: [4] | [7] | [8]

CC(=O)[O-].[Tl+]
active: [11] 61.5 µM
inactive: [18] | [2] | [3] | [5]

CCOCCOC(C)=O
not listed: [1] | [4] | [6] | [10] | [17] | [18]
inactive: all other assays above

CCCOCC(=Nc1ccc(Cl)cc1C(F)(F)F)n1ccnc1
inactive: [9] | [1] | [4]
active: [11] 54.4 µM | [17] 48.5 µM | [8] 54.4 µM

COc1cccc(C(=O)CCN[C@@H](C)[C@H](O)c2ccccc2)c1
inactive: [9] | [11] | [2] | [17] | [5] | [6] | [7] | [8]
active: [10] 26.6 µM

Nc1ccccc1C(=O)OC/C=C/c1ccccc1
inactive: [10] | [2] | [3] | [4] | [5] | [8]
active: [9] 1.22 µM | [1] 31.8 µM | [17] 48.7 µM

CCC(C)c1cc([N+](=O)[O-])cc([N+](=O)[O-])c1OC(=O)C=C(C)C (configuration not stated)
active: [3] 61.1 µM | [5] 30.6 µM
inactive: [1]

c1ccc2c(c1)OCC(C1=NCCN1)O2 (configuration not stated)
inactive: [15] | [1] | [17]
active: [11] 21.1 µM | [3] 29.8 µM | [4] 21.1 µM | [5] 21.1 µM | [8] 15 µM

CCOP(=S)(OCC)SCCS(=O)(=O)CC
inactive: [18] | [1] | [2] | [3] | [5] | [7]

CC(C)(C)c1cc([N+](=O)[O-])cc(C(C)(C)C)c1O
active: [11] 13.7 µM | [2] 19.3 µM | [3] 21.7 µM | [4] 27.3 µM | [17] 5.45 µM | [5] 13.7 µM | [6] 2.73 µM
inactive: [1] | [7] | [8]

C[C@@H]1CC[C@@]2(OC1)O[C@H]1[C@@H](O)[C@H]3[C@@H]4CC[C@H]5C[C@@H](O[C@@H]6O[C@H](CO)[C@H](O[C@@H]7O[C@H](CO)[C@@H](O)[C@H](O[C@@H]8OC[C@@H](O)[C@H](O)[C@H]8O)[C@H]7O[C@@H]7O[C@H](CO)[C@@H](O)[C@H](O[C@@H]8O[C@H](CO)[C@@H](O)[C@H](O)[C@H]8O)[C@H]7O)[C@H](O)[C@H]6O)[C@H](O)C[C@]5(C)[C@H]4CC[C@]3(C)[C@H]1[C@@H]2C
inactive: [1] | [17] | [7]
active: [10] 20.5 µM | [11] 20.5 µM | [2] 23 µM | [3] 25.8 µM | [4] 29 µM | [5] 20.5 µM | [6] 40.9 µM

O=C/C(Cl)=C(/Cl)C(=O)O
inactive: [18] | [11] | [3] | [4] | [5] | [6] | [7] | [8]

CC(=O)O[C@H]1CC[C@@]2(C)C(=CC[C@@H]3[C@@H]2CC[C@]2(C)C(=O)CC[C@@H]32)C1
inactive: [10] | [1] | [3] | [17] | [5] | [8]

CC(C)(C)C(O)/C(=C\c1ccc(Cl)cc1Cl)n1cncn1 (configuration not stated)
active: [10] 58.7 µM | [11] 65.9 µM | [2] 74 µM | [5] 58.7 µM | [6] 29.4 µM
inactive: [1] | [4] | [7]

CC(C)OC(=S)S
inactive: [11] | [2]

Oc1ccc(C2(c3ccc(O)cc3)c3ccccc3-c3ccccc32)cc1
active: [11] 68.6 µM | [3] 61.1 µM | [5] 61.1 µM | [8] 54.5 µM
inactive: [7]
